HT1080NT lethal – kills 2HG-producing HT-1080-NT fibrosarcoma cells. Potency, µM (doses to about 46.1 µM), for inactives: at the highest dose activity, negative = less viability, actives largely listed as cytotoxic. AID 686970. hit rate 1.6% among 360,000. HT-1080-NT fibrosarcoma viability, CellTiter-Glo ATP luminescence, 48 h;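 further: NT is the 2HG producing partner of a matched IDH1 knockdown line; 0% = DMSO-treated cells and -100% = media-only wells without cells; nearly all actives have a fitted effect of over 55% in size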
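Luminescent CellTiter-Glo readout after 48 hours of compound exposure at 37 degrees C defined viability of HT-1080-NT cells. Activity was normalized to DMSO wells and cell-free media wells; concentration-response curves were fitted and assigned curve classes.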
ATXN2 expr inh – ATXN2 expression inhibition | hit rate 0.72% among 360,000 | Potency, µM (highest dose often 57 µM), for inactives: top-dose activity change, negative = inhibition, usual class: inhibitors | HEK-293 ATXN2-luciferase reporter, luminescence, 24 h; further: on the % scale 0 is the no-effect control and ±100 the full control effect; nearly all actives have a fitted effect of over 55% in size
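ATXN2-luciferase reporter cells (luciferase flanked by upstream and downstream ATXN2 gene portions) were treated 24 h at 37 °C with compounds at up to 57 uM. SteadyGlo luminescence gave expression; GF-AFC fluorescence gave viability.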
HepG2 tox – counter-screen for TGF-b inhibitors: cytotoxicity in HepG2 cells; Potency, µM (series often up to 46.1 µM), for inactives: at the highest dose activity change, negative = cytotoxicity, usual class: cytotoxic; hit rate 0.76% among 410,000; HepG2 CAGA-GFP viability, ATP luminescence, 18 h
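CellTiter-Glo luminescence gave cytotoxicity after 18 hours at 37 degrees C. The cells were HepG2 CAGA-GFP in 1% FBS DMEM, stimulated with 500 pg/mL TGF-beta after compound addition. %Activity was normalised to no-cell wells (complete cell-killing) and DMSO (no toxicity), and curves were fitted and classified.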
TGFb inhibitor – TGF-b pathway inhibition; HepG2 CAGA-GFP TGF-b/SMAD3 reporter, GFP fluorescence, 18 h; TGF-beta stimulated, 500 pg/mL final; Potency, µM (highest dose often 46.1 µM), without a hit: at the top dose activity, negative = inhibition, actives largely listed as inhibitors; hit rate 1.2% among 410,000; further: on the % scale 0 is the no-effect control and ±100 the full control effect; nearly all actives have a fitted effect of over 65% in size
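Smad-responsive CAGA-GFP expression was quantified in HEPG2 cells exposed to compounds and 500 pg/mL final TGF-beta for 18 h at 37 degrees C; unstimulated wells defined full inhibition.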
HT1080 IDH1KD tx – kills HT-1080 cells with IDH1 knockdown; AID 686971; HT-1080 IDH1 knockdown viability, ATP luminescence, 48 h; hit rate 2% among 360,000; Potency, µM (highest dose often 46.1 µM), for the others: at the top dose activity, negative = toxicity, actives largely listed as cytotoxic;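 further: 0% = DMSO wells and -100% = cell-free medium wells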
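Luminescent ATP read-out (CellTiter-Glo, 10 min at room temperature) after 48 h compound exposure at 37 °C gave viability of IDH1-knockdown HT-1080 cells. Activity was normalised to DMSO and cell-free wells, then fitted as concentration-response curves.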
S2 tox – cell viability loss in ATXN counter-screen; S2 cells (HEK-293 line with an ATXN2-luciferase reporter) viability, CellTiter-Fluor protease fluorescence, 24 h; Potency, µM (series often up to 56.7 µM), most hits filed as cytotoxic; hit rate 0.49% among 400,000; AID 651635; further: nearly all actives have a fitted effect of over 40% in size
* = called active by the depositor; [ ] = another dose, or the depositor's remark. A selection: hits, their analogues and other compounds. The true share with any hit is near 3.8%. The call rests on the fitted dose curve; in most records, active means well fitted curve in the direction sought with a large enough effect; inconclusive means small, poorly fitted or top-dose-only effect, or another doubt; inactive means no such curve, though single readings can be large; an effect the other way counts as inactive or inconclusive. Potency means the concentration at half of the fitted maximal effect.

What do the screens show for `COc1cc([C@H]2Oc3cc([C@H]4Oc5cc(O)cc(O)c5C(=O)[C@H]4O)ccc3O[C@H]2CO)ccc1O`?
ATXN2 expr inh: -13%

Results for CC(=O)O[C@@H]1CC2C3CCc4cc(OC(=O)c5ccccc5)ccc4C3CCC2(C)[C@H]1OC(C)=O (some centres not stated) ?
ATXN2 expr inh: 8%; S2 tox: inactive

What do the screens show for `CCCC(=O)NC1CCc2cc(OC)c(OC)c(OC)c2-c2ccc(OC)c(=O)cc21` (configuration not stated)?
HT1080NT lethal: inconclusive; ATXN2 expr inh: 6%; HepG2 tox: -25%; TGFb inhibitor: inconclusive; HT1080 IDH1KD tx: inconclusive; S2 tox: inactive

What do the screens show for `CC(=CC(=O)Nc1ccccc1C(=O)O)c1ccc2ccccc2c1`?
ATXN2 expr inh: 135%

Results for C(=N\Nc1nc(Nc2ccccc2)nc(Nc2ccccc2)n1)/c1ccncc1 ?
HT1080NT lethal: -18%; ATXN2 expr inh: -9%; HepG2 tox: 13µM*; TGFb inhibitor: inconclusive; HT1080 IDH1KD tx: 1%; S2 tox: inactive

Results for O=C(Nn1c(-c2ccc(Br)cc2)nc2ccccc2c1=O)c1ccncc1 ?
HT1080NT lethal: 16%; ATXN2 expr inh: -23%; HepG2 tox: -1%; TGFb inhibitor: -5%; HT1080 IDH1KD tx: 14%; S2 tox: inactive

What do the screens show for `CC(C)(C)C(=O)NC(=S)NNC(=O)c1sc2ccccc2c1Cl`?
HT1080NT lethal: 16µM*; ATXN2 expr inh: 18µM*; HepG2 tox: 11µM*; TGFb inhibitor: -20%; HT1080 IDH1KD tx: 12µM*

Results for O=C(C=Cc1ccccc1Cl)c1ccccc1 ?
HT1080NT lethal: 23µM*; ATXN2 expr inh: 24%; HepG2 tox: -17%; TGFb inhibitor: -3%; HT1080 IDH1KD tx: inconclusive; S2 tox: inactive

What do the screens show for `NC(=O)C1CCN(c2nc(-c3cccc(Cl)c3)cs2)CC1`?
ATXN2 expr inh: 4%; HepG2 tox: 6.3µM*; TGFb inhibitor: inconclusive; S2 tox: inactive

Results for COc1cccc(CCN2CCC(CNS(=O)(=O)c3cc(-c4cc(C)no4)ccc3OC)CC2)c1 ?
HT1080NT lethal: inconclusive; ATXN2 expr inh: inconclusive; HepG2 tox: -43%; TGFb inhibitor: inconclusive; HT1080 IDH1KD tx: inconclusive; S2 tox: inactive

How did COc1ccc2nc(C)cc(SCC(=O)N/N=C/c3cccc4ccccc34)c2c1 do in these assays?
HT1080NT lethal: 11µM*; ATXN2 expr inh: inconclusive; HepG2 tox: -12%; TGFb inhibitor: -1%; HT1080 IDH1KD tx: 6.3µM*

How did CC(NC(=O)CN1C(=O)COc2ccc(S(=O)(=O)N3CCCCCC3)cc21)c1ccccc1 (configuration not stated) do in these assays?
ATXN2 expr inh: 2%; HepG2 tox: -9%; TGFb inhibitor: inconclusive; S2 tox: inconclusive

How did CCCC(=O)NC(c1ccc(C)cc1)c1ccc2cccnc2c1O (configuration not stated) do in these assays?
HT1080NT lethal: inconclusive; ATXN2 expr inh: inconclusive; HepG2 tox: -18%; TGFb inhibitor: inconclusive; HT1080 IDH1KD tx: inconclusive; S2 tox: inactive

Results for O=C(/C=C/c1ccco1)NC(=S)Nc1cccc(-c2nc3ccccc3o2)c1 ?
HT1080NT lethal: 5.2µM*; ATXN2 expr inh: 16%; HepG2 tox: 0%; TGFb inhibitor: inconclusive; HT1080 IDH1KD tx: 5.8µM*; S2 tox: inactive

Results for CCCCNC(=O)c1ccc2nc(CC)c(N(CCC(C)C)CCN(C)C)n2c1 ?
HT1080NT lethal: inconclusive; ATXN2 expr inh: -11%; HepG2 tox: -18%; TGFb inhibitor: 6%; HT1080 IDH1KD tx: inconclusive; S2 tox: inactive

What do the screens show for `O=C(COc1ccccc1F)Nc1ccccc1OCc1cc(=O)n2ccccc2n1`?
HepG2 tox: 4%; TGFb inhibitor: 4%

How did CC(C)c1ccc(NC(=O)N2CCc3ccccc3C2)cc1 do in these assays?
HT1080NT lethal: 0%; ATXN2 expr inh: 80%; HepG2 tox: -14%; TGFb inhibitor: -6%; HT1080 IDH1KD tx: -26%; S2 tox: inactive

How did O=S(=O)(c1ccc2c(c1)C(=NO)c1cc(S(=O)(=O)N3CCCCC3)ccc1-2)N1CCCCC1 do in these assays?
HT1080NT lethal: 0.37µM*; ATXN2 expr inh: 3.5µM*; HepG2 tox: 1.8µM*; TGFb inhibitor: inconclusive; HT1080 IDH1KD tx: 0.58µM*; S2 tox: 3.5µM*

How did Clc1ccccc1Nc1nnc(-c2ccncc2)s1 do in these assays?
HT1080NT lethal: 7.3µM*; ATXN2 expr inh: inconclusive; HepG2 tox: -96%; TGFb inhibitor: -7%; HT1080 IDH1KD tx: 7.3µM*; S2 tox: inactive

How did C=CCN1c2ccccc2[C@]23C[C@@H](C(=O)OC)N(C(=O)c4ccc(Br)cc4)C2=NC(C(=O)OC)=C(C(=O)OC)[C@H]13 do in these assays?
HT1080NT lethal: 18µM*; ATXN2 expr inh: inconclusive; HepG2 tox: -29%; TGFb inhibitor: 20µM*; HT1080 IDH1KD tx: inconclusive; S2 tox: inconclusive

How did N#Cc1c(NC(=O)c2cccnc2)sc2c1CCC2 do in these assays?
HT1080NT lethal: 16µM*; ATXN2 expr inh: 8%; HepG2 tox: 3%; TGFb inhibitor: -17%; HT1080 IDH1KD tx: 9.2µM*; S2 tox: inconclusive

How did Cc1c(NC(=O)c2ccccc2F)cccc1-c1nc2cccnc2s1 do in these assays?
HepG2 tox: -6%; TGFb inhibitor: -12%

What do the screens show for `CCCCN=C1NN=C(c2ccc3c(c2)OCCO3)CS1`?
HT1080NT lethal: -19%; ATXN2 expr inh: -35%; HepG2 tox: -24%; TGFb inhibitor: 6%; HT1080 IDH1KD tx: -14%; S2 tox: inactive

What do the screens show for `CCNc1ccc(/C=C2\C=Cc3ccccc32)cc1`?
HepG2 tox: -18%; TGFb inhibitor: 5%

Results for CCN1CCN(Cc2ccc(NC(=O)c3cc(NC(=O)c4cnn(-c5ccccc5)c4N)cc(OC)c3)cc2C(F)(F)F)CC1 ?
HT1080NT lethal: inconclusive; ATXN2 expr inh: inconclusive; HepG2 tox: -79%; TGFb inhibitor: inconclusive; HT1080 IDH1KD tx: 18µM*; S2 tox: 25µM*

What do the screens show for `CCO[C@@H]1O[C@H](C(COCc2ccccc2)OCc2ccccc2)[C@H](OCc2ccccc2)[C@H]1O` (some centres not stated)?
ATXN2 expr inh: -18%; S2 tox: inactive
